Reference: PubChem BioAssay
Some of the results follow. Calls of active or inactive are those of the source.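 How the source made its calls, unless noted: active means mean inhibition over 43.08%, the solvent-only control mean plus 3 SD; inactive means the rest.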

Columns and labels:
[1] = biological target: Nuclear receptor coactivator 3 (Homo sapiens) (UniProt Q9Y6Q9); assay: SRC3 coactivator transcriptional activity inhibitors, confirmation, cell-based, luminescence, quadruplicate (AID 588792); conditions: HEK293 GAL4-SRC3 luciferase reporter, at 3.6 µM, active compounds read high;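 further: 0% = DMSO treated cells and 100% = gossypol at 36 µM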
[2] = system: transactivating tegument protein VP16 (Human herpesvirus 1), Gal4-VP16 luciferase reporter; assay: VP16 transactivation inhibitors, counter-screen for SRC3 inhibitor project, cell-based, luminescence, high throughput (AID 588794; in the data active means inhibition above about 30%); conditions: mammalian cells, VP16-driven luciferase reporter luminescence; at 3.6 µM; active compounds read high
[3] = biological target: Nuclear receptor coactivator 1 (Homo sapiens) (UniProt Q15788); assay: SRC1 coactivator transcriptional activity inhibitors, confirmation, cell-based, luminescence, quadruplicate (AID 588820;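 active means mean inhibition above 46.68%, the untreated control wells mean plus 3 SD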;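 further: 0% = DMSO wells and 100% = gossypol 36 µM treated wells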); conditions: HEK293 GAL4-SRC1 luciferase reporter, at 3.6 µM, active compounds read high
[4] = VP16 transactivation inhibitors, counter-screen for SRC1 inhibitor project, cell-based, luminescence, high throughput (AID 588824; in the data active means inhibition above about 25%); conditions: cell-based VP16 transactivation luciferase luminescence; at 3.6 µM; active compounds read high
[5] = StAR promoter reporter inhibitors, counter-screen for LRH-1 inverse agonist project, cell-based, luminescence, high throughput (AID 651611; in the data active means inhibition above about 28%); conditions: StAR promoter luciferase reporter counterscreen, at 3.6 µM, active compounds read high
[6] = biological target: Nuclear receptor subfamily 5 group A member 2 (Homo sapiens) (UniProt O00482); assay: LRH-1 (NR5A2) inverse agonists, retest, confirmation, cell-based, luminescence (AID 651613; in the data active means inhibition above about 42%;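 further: HEK293T cells co-transfected with LRH-1 and StAR promoter luciferase reporter; 0% = vehicle wells and 100% = parental cells lacking receptor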); conditions: cell-based LRH-1 luciferase reporter, inverse agonism; at 3.6 µM; active compounds read high
[7] = biological target: Steroidogenic factor 1 (Homo sapiens) (UniProt Q13285); assay: SF1 (NR5A1) inverse agonists, counter-screen for LRH-1 inverse agonist project, cell-based, luminescence, high throughput (AID 651614; in the data active means inhibition above about 44%;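 further: cells cotransfected with StAR promoter reporter and SF1 expression vector; 0% = vehicle on cells with receptor and 100% = vehicle on cells lacking receptor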); conditions: cell-based SF1 luciferase reporter, at 3.6 µM, active compounds read high
[8] = VP16 transactivation reporter inhibitors, counter-screen for LRH-1 inverse agonist project, cell-based, luminescence, high throughput (AID 651615; in the data active means inhibition above about 33%); conditions: Gal4-VP16 luciferase reporter cells, at 3.6 µM, active compounds read high
[9] = system: transactivating tegument protein VP16 (Human herpesvirus 1); assay: VP16 transactivation reporter inhibitors, counter-screen for SRC2 inhibitor project, cell-based, luminescence, single concentration (AID 652007; in the data active means inhibition above about 36%); conditions: cell-based VP16 transactivation luciferase reporter, at 8.9 µM, active compounds read high
[10] = biological target: Nuclear receptor coactivator 2 (Homo sapiens) (UniProt Q15596); assay: SRC2 coactivator transcriptional activity inhibitors, confirmation, cell-based, luminescence, HEK293, triplicate (AID 652008;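 active means mean inhibition above 46.5%, the solvent-only control mean plus 3 SD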;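 further: 0% = DMSO-treated cells and 100% = Gossypol at 36 µM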); conditions: HEK293 GAL4-SRC2 luciferase reporter, at 8.9 µM, active compounds read high
[11] = Gal4-VP16 luciferase reporter inhibitors, counter-screen for COUP-TFII antagonist project, cell-based, luminescence, HEK293 (AID 687007; in the data active means inhibition above about 13%); conditions: at 8.5 µM, active compounds read high
[12] = biological target: COUP transcription factor 2 (Homo sapiens) (UniProt P24468); assay: NR2F2 transcriptional activity inhibitors, confirmation, cell-based, luciferase reporter, HEK293, triplicate (AID 687008;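 active means mean inhibition over three repeats above a set limit taken from the earlier primary screen, cut at about 38% in these data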;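 further: 100% = cells given the luciferase reporter alone without the COUP-TF2 vector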); conditions: HEK293 NGFI-A luciferase reporter, luminescence; at 8.5 µM; active compounds read high

Measured: inhibition

Chain of Steroidogenic factor 1 (Homo sapiens) (Q13285 whole entry, looked up, the tested form may be a part): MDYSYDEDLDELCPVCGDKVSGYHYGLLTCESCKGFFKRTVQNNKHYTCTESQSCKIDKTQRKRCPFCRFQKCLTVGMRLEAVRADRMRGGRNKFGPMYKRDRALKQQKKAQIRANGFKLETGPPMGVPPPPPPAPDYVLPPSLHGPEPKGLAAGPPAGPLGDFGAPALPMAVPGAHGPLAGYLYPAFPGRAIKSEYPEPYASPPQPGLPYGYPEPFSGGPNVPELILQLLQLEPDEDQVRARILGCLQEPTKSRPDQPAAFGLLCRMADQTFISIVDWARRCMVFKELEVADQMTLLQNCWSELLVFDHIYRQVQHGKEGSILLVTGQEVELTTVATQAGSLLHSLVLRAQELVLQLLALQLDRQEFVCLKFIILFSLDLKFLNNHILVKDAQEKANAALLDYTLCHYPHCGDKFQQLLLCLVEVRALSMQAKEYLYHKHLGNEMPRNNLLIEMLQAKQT
Chain of Nuclear receptor coactivator 1 (Homo sapiens) (Q15788 whole entry, looked up, the tested form may be a part): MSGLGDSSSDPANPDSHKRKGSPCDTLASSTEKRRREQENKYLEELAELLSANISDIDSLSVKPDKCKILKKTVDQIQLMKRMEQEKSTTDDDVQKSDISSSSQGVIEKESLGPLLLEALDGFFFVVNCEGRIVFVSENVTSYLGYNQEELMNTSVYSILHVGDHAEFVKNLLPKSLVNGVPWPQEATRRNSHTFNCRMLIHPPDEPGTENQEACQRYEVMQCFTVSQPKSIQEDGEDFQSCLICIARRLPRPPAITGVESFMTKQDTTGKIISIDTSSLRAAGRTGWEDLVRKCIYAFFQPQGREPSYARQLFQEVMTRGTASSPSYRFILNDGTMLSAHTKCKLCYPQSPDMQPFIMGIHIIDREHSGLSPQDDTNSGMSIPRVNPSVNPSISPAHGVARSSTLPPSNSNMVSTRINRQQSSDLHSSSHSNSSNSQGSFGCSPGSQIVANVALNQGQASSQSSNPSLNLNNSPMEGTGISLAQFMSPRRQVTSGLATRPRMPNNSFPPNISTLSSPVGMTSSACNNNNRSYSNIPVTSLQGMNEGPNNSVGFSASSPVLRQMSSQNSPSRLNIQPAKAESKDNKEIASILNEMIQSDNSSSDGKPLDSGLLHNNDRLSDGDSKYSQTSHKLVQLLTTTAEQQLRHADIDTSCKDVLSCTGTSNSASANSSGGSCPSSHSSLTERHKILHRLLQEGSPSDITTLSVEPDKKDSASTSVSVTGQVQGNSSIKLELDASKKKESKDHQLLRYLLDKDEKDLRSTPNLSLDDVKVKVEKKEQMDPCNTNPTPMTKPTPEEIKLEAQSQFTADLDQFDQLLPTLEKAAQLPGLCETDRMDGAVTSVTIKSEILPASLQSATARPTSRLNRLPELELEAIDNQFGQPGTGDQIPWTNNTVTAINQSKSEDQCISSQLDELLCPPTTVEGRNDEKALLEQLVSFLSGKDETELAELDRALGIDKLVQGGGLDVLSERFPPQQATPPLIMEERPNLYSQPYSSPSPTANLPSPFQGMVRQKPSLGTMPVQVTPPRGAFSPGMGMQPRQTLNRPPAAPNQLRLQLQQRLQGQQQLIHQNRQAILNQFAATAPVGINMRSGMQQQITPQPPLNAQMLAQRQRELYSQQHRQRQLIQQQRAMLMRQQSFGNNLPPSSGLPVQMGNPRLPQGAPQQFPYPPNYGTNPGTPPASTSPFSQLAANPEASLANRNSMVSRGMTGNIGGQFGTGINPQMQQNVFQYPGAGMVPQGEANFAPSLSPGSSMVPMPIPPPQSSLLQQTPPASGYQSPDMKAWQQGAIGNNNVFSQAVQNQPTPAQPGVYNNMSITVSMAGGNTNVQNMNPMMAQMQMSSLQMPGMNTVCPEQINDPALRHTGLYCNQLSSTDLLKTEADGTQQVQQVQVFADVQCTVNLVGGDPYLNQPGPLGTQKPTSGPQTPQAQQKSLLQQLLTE
Chain of Nuclear receptor coactivator 3 (Homo sapiens) (Q9Y6Q9 whole entry, looked up, the tested form may be a part): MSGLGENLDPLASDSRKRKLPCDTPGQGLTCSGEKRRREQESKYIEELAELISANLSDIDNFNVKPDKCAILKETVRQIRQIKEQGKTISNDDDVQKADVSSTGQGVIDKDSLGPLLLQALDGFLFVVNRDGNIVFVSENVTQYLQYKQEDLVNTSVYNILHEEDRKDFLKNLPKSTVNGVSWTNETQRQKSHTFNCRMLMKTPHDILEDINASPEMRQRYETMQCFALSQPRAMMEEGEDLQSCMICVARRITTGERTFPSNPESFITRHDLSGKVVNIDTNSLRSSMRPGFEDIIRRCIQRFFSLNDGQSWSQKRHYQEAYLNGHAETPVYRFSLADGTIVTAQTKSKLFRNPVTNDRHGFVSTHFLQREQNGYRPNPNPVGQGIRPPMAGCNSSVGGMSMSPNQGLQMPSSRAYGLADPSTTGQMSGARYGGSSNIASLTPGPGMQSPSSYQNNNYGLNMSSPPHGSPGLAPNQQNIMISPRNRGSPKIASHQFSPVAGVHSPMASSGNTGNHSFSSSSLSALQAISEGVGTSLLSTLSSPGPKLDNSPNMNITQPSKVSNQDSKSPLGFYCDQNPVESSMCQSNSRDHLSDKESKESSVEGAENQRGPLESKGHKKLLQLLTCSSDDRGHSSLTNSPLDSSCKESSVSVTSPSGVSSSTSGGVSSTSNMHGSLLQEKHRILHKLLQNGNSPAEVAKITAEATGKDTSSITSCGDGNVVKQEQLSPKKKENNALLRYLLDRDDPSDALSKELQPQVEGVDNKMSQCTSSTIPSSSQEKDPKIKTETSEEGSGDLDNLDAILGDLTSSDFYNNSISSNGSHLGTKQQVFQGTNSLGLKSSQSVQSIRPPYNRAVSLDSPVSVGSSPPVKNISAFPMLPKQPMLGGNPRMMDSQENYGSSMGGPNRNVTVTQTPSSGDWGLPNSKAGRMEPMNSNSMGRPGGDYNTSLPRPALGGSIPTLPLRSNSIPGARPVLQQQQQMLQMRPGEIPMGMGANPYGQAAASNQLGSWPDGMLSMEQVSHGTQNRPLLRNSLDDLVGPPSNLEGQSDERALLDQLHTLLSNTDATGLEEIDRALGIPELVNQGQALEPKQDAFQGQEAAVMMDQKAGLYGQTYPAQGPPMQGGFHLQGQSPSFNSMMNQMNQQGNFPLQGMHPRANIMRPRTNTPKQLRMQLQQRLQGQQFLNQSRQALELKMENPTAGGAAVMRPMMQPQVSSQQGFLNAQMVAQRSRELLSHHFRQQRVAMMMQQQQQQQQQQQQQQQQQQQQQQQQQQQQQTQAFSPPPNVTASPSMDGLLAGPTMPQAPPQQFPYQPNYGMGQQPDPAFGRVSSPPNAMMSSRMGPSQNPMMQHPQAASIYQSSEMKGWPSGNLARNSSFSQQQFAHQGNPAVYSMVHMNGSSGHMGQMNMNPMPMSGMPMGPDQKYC
Chain of Nuclear receptor coactivator 2 (Homo sapiens) (Q15596 whole entry, looked up, the tested form may be a part): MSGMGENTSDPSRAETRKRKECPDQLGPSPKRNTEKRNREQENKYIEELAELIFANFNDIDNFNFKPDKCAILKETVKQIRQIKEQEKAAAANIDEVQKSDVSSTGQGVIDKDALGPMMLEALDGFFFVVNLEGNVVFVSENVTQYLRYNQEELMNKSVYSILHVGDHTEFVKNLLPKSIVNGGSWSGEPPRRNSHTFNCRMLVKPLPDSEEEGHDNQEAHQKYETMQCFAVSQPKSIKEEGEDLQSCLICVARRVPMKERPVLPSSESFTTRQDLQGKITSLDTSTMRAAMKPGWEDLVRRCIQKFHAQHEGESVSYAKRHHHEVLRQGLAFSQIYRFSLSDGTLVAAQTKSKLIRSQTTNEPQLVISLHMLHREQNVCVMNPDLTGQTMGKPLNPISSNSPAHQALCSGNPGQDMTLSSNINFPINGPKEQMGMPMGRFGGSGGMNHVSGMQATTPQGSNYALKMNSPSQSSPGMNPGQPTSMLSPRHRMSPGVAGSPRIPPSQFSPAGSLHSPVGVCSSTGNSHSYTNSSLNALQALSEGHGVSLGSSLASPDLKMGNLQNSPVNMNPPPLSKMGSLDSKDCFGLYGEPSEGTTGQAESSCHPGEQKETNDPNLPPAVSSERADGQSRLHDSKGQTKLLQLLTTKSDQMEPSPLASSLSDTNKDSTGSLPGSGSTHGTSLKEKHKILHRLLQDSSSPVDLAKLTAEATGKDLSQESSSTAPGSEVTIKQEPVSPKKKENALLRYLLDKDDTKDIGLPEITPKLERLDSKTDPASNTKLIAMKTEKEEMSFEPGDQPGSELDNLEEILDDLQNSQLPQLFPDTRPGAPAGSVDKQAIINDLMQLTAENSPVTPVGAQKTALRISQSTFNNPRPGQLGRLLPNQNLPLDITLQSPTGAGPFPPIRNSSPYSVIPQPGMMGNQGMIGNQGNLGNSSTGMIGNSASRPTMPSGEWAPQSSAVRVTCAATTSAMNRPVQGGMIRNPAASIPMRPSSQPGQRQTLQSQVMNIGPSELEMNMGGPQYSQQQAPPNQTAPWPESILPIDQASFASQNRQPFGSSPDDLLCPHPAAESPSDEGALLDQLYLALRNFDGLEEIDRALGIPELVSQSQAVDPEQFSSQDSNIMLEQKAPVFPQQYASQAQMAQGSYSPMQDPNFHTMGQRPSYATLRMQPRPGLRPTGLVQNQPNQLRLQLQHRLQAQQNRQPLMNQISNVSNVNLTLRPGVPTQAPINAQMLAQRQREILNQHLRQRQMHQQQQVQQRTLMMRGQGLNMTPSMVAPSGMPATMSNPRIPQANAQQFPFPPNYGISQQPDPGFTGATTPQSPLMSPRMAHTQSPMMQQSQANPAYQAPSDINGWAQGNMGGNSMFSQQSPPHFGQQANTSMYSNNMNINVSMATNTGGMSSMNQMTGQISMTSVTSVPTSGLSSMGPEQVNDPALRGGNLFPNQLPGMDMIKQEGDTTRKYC

CC(=O)OC1(C)CC(C)C(=O)C(C(O)CC2CC(=O)NC(=O)C2)C1 (stereo unspecified)
active: [1] 98% | [2] 96.7% | [3] 93.5% | [4] 95.6% | [5] 94.8% | [6] 110% | [7] 97.5% | [8] 95.8% | [9] 80.1% | [10] 71.5%

CCN1CCN(c2ncnc3ccc(Br)cc23)CC1
inactive: [9] 2.45% | [10] 36.7%
active: [1] 56.6% | [2] 54.3% | [3] 72.2% | [4] 44.9%

CCCCN=C[C@]12CCC(O)CC1(O)CCC1[C@@H]2CC[C@]2(C)[C@H](C3C=CC(=O)O3)CCC12O (stereo partly specified)
active: [1] 94% | [2] 75.5% | [4] 75% | [5] 97% | [6] 110% | [7] 98.5% | [8] 85.2% | [9] 69.6%
inactive: [3] 42% | [10] 20.9%

C[C@]12CC[C@H](O)C[C@H]1CC[C@@H]1[C@@H]2CC[C@]2(C)[C@@H](C3=CC(=O)OC3)CC[C@]12O
inactive: [10] 30.2%
active: [1] 95.3% | [2] 82.7% | [3] 58.7% | [4] 80.1% | [5] 95.7% | [6] 110% | [7] 97.4% | [8] 87% | [9] 56%

COc1ccc(CC2NCC(O)C2OC(C)=O)cc1 (stereo unspecified)
active: [1] 98.6% | [2] 96.7% | [3] 96.2% | [4] 96.6% | [5] 96.6% | [6] 111% | [7] 98.3% | [8] 96.1% | [9] 84.6% | [10] 82.5%

C[C@]12CC[C@H](O)C[C@H]1CC[C@@H]1C2CC[C@]2(C)[C@@H](C3=CC(=O)OC3)[C@@H](O)C[C@]12O (stereo partly specified)
inactive: [2] 21.1% | [3] -39% | [4] 12.7% | [11] -16.6% | [12] 30.9%
active: [1] 75.3% | [5] 87.1% | [6] 90.4% | [7] 69.9% | [8] 40.9%
